Source: the supplement of paper PMC8975748
Structures can show the parent of a compound that is named as a salt.

test system: Saccharomyces cerevisiae BY4741 SeMeCo community; assay: z-score of subpopulation abundance vs DMSO median, subpopulation auxotrophic for HU; higher = larger share of this subpopulation than in DMSO controls; conditions: 10 µM; 24 h; SM minimal medium; subpopulation (auxotrophy): HU
Procedure: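 Fluorescent four-plasmid SeMeCo (self-establishing metabolically cooperating S. cerevisiae BY4741 community; plasmids pH-mRuby2, pL-mWasabi, pU-eCFP, pM-TagRFP657) was grown 24 h in minimal SM medium with each Selleck FDA-approved drug at 10 µM in 384-well plates. Cells were fixed and imaged by high-content confocal microscopy. For each auxotrophic subpopulation (and the prototroph), a z-score gives the deviation from the DMSO vehicle-control population median.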

| Structure (SMILES) | z-score of subpopulation abundance |
| --- | --- |
| C[C@@H](O)[C@H]1C(=O)N2C(C(=O)O)=C(S[C@@H]3CN[C@H](CNS(N)(=O)=O)C3)[C@H](C)[C@H]12 [Doripenem Hydrate] | -0.19 |
| CN1CCN(CC(=O)N2c3ccccc3C(=O)Nc3cccnc32)CC1 [Pirenzepine dihydrochloride] | -0.67 |
| CC[C@H](Nc1ncnc2[nH]cnc12)c1nc2cccc(F)c2c(=O)n1-c1ccccc1 [Idelalisib (CAL-101, GS-1101)] | 0.68 |
| O=C(O)c1ccccc1O [Salicylic acid] | -1 |
| NS(=O)(=O)Cc1noc2ccccc12 [Zonisamide] | -0.35 |
| CCOC(=O)C1=C(C)NC(C)=C(C(=O)OC)C1c1cccc([N+](=O)[O-])c1 (stereo not given) [Nitrendipine] | 1.51 |
| Cn1nnnc1SCC1=C(C(=O)O)N2C(=O)[C@@H](NC(=O)[C@H](OC=O)c3ccccc3)[C@H]2SC1 [Cefamandole nafate] | 0.51 |
| CC1(C)S[C@@H]2[C@H](NC(=O)[C@H](N)c3ccccc3)C(=O)N2[C@H]1C(=O)O [Ampicillin Trihydrate] | -0.36 |
| COc1cc(NC(C)CCCN)c2ncccc2c1 (stereo not given) [Primaquine Diphosphate] | -1.2 |
| CN(C)CCC=C1c2ccccc2C=Cc2ccccc21 [Cyclobenzaprine HCl] | 0.59 |
| CCCCc1oc2ccccc2c1C(=O)c1cc(I)c(OCCN(CC)CC)c(I)c1 [Amiodarone HCl] | 4.02 |
| C=CCCCCCCCCC(=O)[O-].C=CCCCCCCCCC(=O)[O-].[Zn+2] [Zinc Undecylenate] | 2.38 |
| CN1CCN(C2=Nc3ccccc3Oc3ccc(Cl)cc32)CC1 [Loxapine Succinate] | 0.53 |
| O=C(O)c1cc(-c2ccc(F)cc2F)ccc1O [Diflunisal] | -2.05 |
| COc1ccc(CN2CCN(C(c3ccc(F)cc3)c3ccc(F)cc3)CC2)c(OC)c1OC [Lomerizine 2HCl] | 0.22 |
| CN[C@@H]1[C@@H](O)[C@@H](O[C@@H]2[C@@H](O)[C@H](O[C@H]3O[C@H](CN)[C@@H](O)[C@H](O)[C@H]3O)[C@@H](N)C[C@H]2NC(=O)[C@@H](O)CN)OC[C@]1(C)O [Isepamicin Sulphate] | 1.15 |
| CC(C)[C@H](N)C(=O)OCC(CO)OCn1cnc2c(=O)[nH]c(N)nc21 (stereo not given in full) [Valganciclovir HCl] | -0.15 |
| CC[C@H](C)C(=O)O[C@H]1C[C@H](O)C=C2C=C[C@H](C)[C@H](CC[C@@H](O)C[C@@H](O)CC(=O)O)[C@H]21 [Pravastatin] | 1.19 |
| CN1C(C(=O)Nc2ccccn2)=C(O)c2sc(Cl)cc2S1(=O)=O [Lornoxicam] | 0.59 |
| O=C(O)C1=C(CSc2nnnn2CS(=O)(=O)O)CS[C@@H]2[C@H](NC(=O)[C@H](O)c3ccccc3)C(=O)N12 [Cefonicid sodium] | 0.75 |

| Structure (SMILES) | z-score of subpopulation abundance |
| --- | --- |
| CO[C@H]1C[C@@H]2CC[C@@H](C)[C@@](O)(O2)C(=O)C(=O)N2CCCC[C@H]2C(=O)O[C@H]([C@H](C)C[C@@H]2CC[C@@H](O)[C@H](OC)C2)CC(=O)[C@H](C)/C=C(\C)[C@@H](O)[C@@H](OC)C(=O)[C@H](C)C[C@H](C)/C=C/C=C/C=C/1C [Rapamycin (Sirolimus)] | 29.9 |
| Nc1ccc(S(=O)(=O)c2ccc(N)cc2)cc1 [Dapson] | 0.31 |
| C#C[C@]1(O)CC[C@H]2[C@@H]3CCC4=CCCC[C@@H]4[C@H]3C(=C)C[C@@]21CC [Desogestrel] | -0.11 |
| CCCCCC(=O)O[C@]1(C(C)=O)CC[C@H]2[C@@H]3CCC4=CC(=O)CC[C@]4(C)[C@H]3CC[C@@]21C [Hydroxyprogesterone caproate] | 1.19 |
| C#C[C@]1(O)CC[C@H]2[C@@H]3CCc4cc(O)ccc4[C@H]3CC[C@@]21C [Ethinyl Estradiol] | 0.01 |
| CO/N=C(\C(=O)N[C@@H]1C(=O)N2C(C(=O)O)=C(CSC(=O)c3ccco3)CS[C@H]12)c1csc(N)n1 [Ceftiofur HCl] | 0.85 |
| Cc1ncc([N+](=O)[O-])n1C [Dimetridazole] | 0.17 |
| C[C@]12CC[C@@H]3c4ccc(O)cc4CC[C@H]3[C@@H]1CCC2=O [Estrone] | -0.27 |
| Nc1ccc(S(=O)(=O)Nc2ccccn2)cc1 [Sulfapyridine] | -0.55 |
| Clc1ccc(COC(Cn2ccnc2)c2ccc(Cl)cc2Cl)cc1 (stereo not given) [Econazole nitrate] | 12.4 |
| NC(=O)c1cn(Cc2c(F)cccc2F)nn1 [Rufinamide] | -0.24 |
| Cc1cc(C)nc(NS(=O)(=O)c2ccc(N)cc2)n1 [Sulfamethazine] | -0.43 |
| CC1CCc2c(N3CCC(O)CC3)c(F)cc3c(=O)c(C(=O)O)cn1c23 (stereo not given) [Nadifloxacin] | 0.43 |
| CCn1cc(C(=O)O)c(=O)c2cc(F)c(N3CCNCC3)nc21 [Enoxacin] | -0.82 |
| O=C(Cn1cnnn1)N[C@@H]1C(=O)N2C(C(=O)O)=C(CSc3nncs3)CS[C@H]12 [Ceftezole sodium] | 0.45 |
| Cc1cccc(Nc2ccccc2C(=O)O)c1C [Mefenamic Acid] | 0.29 |
| CC[N+](C)(C)c1cccc(O)c1 [Edrophonium chloride] | -0.07 |
| O=C1OCCN1/N=C/c1ccc([N+](=O)[O-])o1 [Furazolidone] | -5.84 |
| CC(=O)OC(C)C[N+](C)(C)C (stereo not given) [Methacholine chloride] | 0.67 |
| Cc1cc(O)cc(C)c1Cl [Chloroxylenol] | 1.05 |
